# PubChem BioAssay AID504697 (The Scripps Research Institute Molecular Screening Center, 2011)
# Activity calls are given as the source filed them.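 How the source made its calls: active means EC50 at or below 10 µM; inactive means EC50 above 10 µM.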
# Assay: compound autofluorescence in calcium buffer – biochemical, fluorescence, no RTF in test wells, artefact control for cardiac thin filament activator project, dose response (AID 504697);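 further: emission near 535 nm under roughly 485 nm excitation as for IANBD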
# Conditions: compound-only fluorescence in RTF assay buffer with Ca2+ (no RTF in test wells), artifact counterscreen
row,SMILES,EC50
1,O=C(c1cnc2ccccc2n1)N1CCN(c2ccc(C(F)(F)F)cn2)CC1,> 71.4 µM (inactive)
2,Cc1ccc(NC(=O)COc2ccc(/C=N/NC(=O)CSCc3ccccc3)cc2)cc1,> 71.5 µM (inactive)
3,CN(/N=C/c1ccc(-c2ccc([N+](=O)[O-])cc2)o1)c1ccccc1,> 71.5 µM (inactive)
4,COc1cc(-c2c(-c3ccc4c(c3)OCO4)noc2C)ccc1F,> 71.4 µM (inactive)
5,CN(C)NC(=O)c1ccc([N+](=O)[O-])s1,> 71.4 µM (inactive)
6,COc1ccccc1-c1nnc(SCc2nc3ccccc3s2)n1C,> 71.5 µM (inactive)
7,COc1ccc(/C=C2/SC(c3ccc(C)cc3)=NC2=O)cc1OC,1.43 µM (active)
8,S=C(Nc1cc(Cl)ccc1Oc1ccccc1)N1CCN(c2ccccn2)CC1,> 71.4 µM (inactive)
9,CC(=O)/C(C=Nc1noc(C)c1Br)=C(\C)O,> 71.6 µM (inactive)
10,CC1=CC(=C(C#N)c2nc3ccccc3s2)C=C(C)N1c1ccc(F)cc1,22.2 µM (inactive)
11,CCN(CC)c1ccc(/C=C2\SC(N)=NC2=O)cc1,30.6 µM (inactive)
12,CC(=O)N1CCc2c(sc(NC(=O)C3CCCN3S(=O)(=O)c3cccs3)c2C(N)=O)C1 (configuration not stated),42.6 µM (inactive)
13,Fc1ccc(-c2nnc(-c3ccc(Cl)cc3Cl)o2)cc1,> 71.5 µM (inactive)
14,CCN(CC)C(=S)SCC(=O)c1c(C)[nH]c2ccccc12,> 71.5 µM (inactive)
15,CC(/C=N/Nc1ccc2nncn2n1)=C\c1ccccc1,> 71.5 µM (inactive)
16,Cc1nnc(SCC(=O)NC(C)(C)C)n1C1CCCCC1,> 71.5 µM (inactive)
17,COc1ccc(-c2nn(-c3ccccc3)cc2/C=N/NC(N)=S)cc1OC,> 71.5 µM (inactive)
18,O=C(O)c1ncc(-c2ccccc2)cn1,> 71.5 µM (inactive)
19,O=c1[nH][nH]c(C(F)(F)F)c1C=Nc1cccc(Cl)c1,> 71.5 µM (inactive)
20,O=C1c2ccsc2SCCN1Cc1ccc(F)cc1,> 71.5 µM (inactive)
21,COC(=O)C1=C(C)NC(=O)/C1=C\N(C)C,> 71.5 µM (inactive)
22,CCN(CC(=O)Nc1ccccc1C(F)(F)F)C(=O)c1ccc(-n2nc(C)c(CCC(=O)OC)c2C)cc1,> 71.5 µM (inactive)
